# Assay results taken from PubChem BioAssay AID1159580 (chemical genetic matrix, 2015).
# Among all 5,500 compounds or so, about 2,000 (36%) were called active. About 18% were inconclusive and are not listed. This is one part of the list. A number with no mark means an inactive call. No stated cut-off is given here; in the data, active means normalized growth mostly below about 0.91 (no sharp cut-off); inconclusive means no clear call, values can overlap the other calls; inactive means mostly above about 0.92.
# Test: chemical genetic growth profiling, strain panel (AID 1159580);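 further: tested at 20 µM; growth read once vehicle control cultures reached saturation at 30 °C; 1 = growth at the plate median or of vehicle wells; lower values mean less growth of the strain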
# Settings: S. cerevisiae deletion strains, growth OD
# [1] = locus YAL013W, strain DEP1, active compounds read low
# [2] = locus YBR229C, strain ROT2, active compounds read low
# [3] = locus YDL101C, strain DUN1, active compounds read low
# [4] = locus YDR150W, strain NUM1, active compounds read low
# [5] = locus YEL061C, strain CIN8, active compounds read low
# [6] = locus YGR078C, strain PAC10, active compounds read low
# [7] = locus YHR030C, strain SLT2, active compounds read low
# [8] = locus YHR087W, strain rtc3, active compounds read low
# [9] = locus YJR043C, strain POL32, active compounds read low
# [10] = locus YJR075W, strain HOC1, active compounds read low
# [11] = locus YKL190W, strain CNB1, active compounds read low
# [12] = locus YLR039C, strain RIC1, active compounds read low
# [13] = locus YLR058C, strain SHM2 (second series), active compounds read low
# [14] = locus YLR085C, strain ARP6, active compounds read low
# [15] = locus YLR262C, strain YPT6, active compounds read low
# [16] = locus YML094W, strain GIM5, active compounds read low
# [17] = locus YMR219W, strain ESC1, active compounds read low
# [18] = locus YMR263W, strain SAP30, active compounds read low
# [19] = locus YMR307W, strain GAS1, active compounds read low
# [20] = locus YNL153C, strain GIM3, active compounds read low
# [21] = locus YNL298W, strain CLA4 (second series), active compounds read low
# [22] = locus YNL322C, strain KRE1, active compounds read low
# [23] = locus YNR030W, strain Alg12, active compounds read low
# [24] = locus YOL006C, strain TOP1, active compounds read low
# [25] = locus YPL055C, strain LGE1, active compounds read low
# [26] = locus YPL241C, strain CIN2, active compounds read low
# [27] = locus YPR135W, strain CTF4, active compounds read low
structure (smiles),measurement,setting,value
CCOC(=O)c1ccc(NC(=S)N2CCOCC2)cc1,normalized growth,[1],1.01
same,normalized growth,[2],0.979
same,normalized growth,"locus YCL061C, strain MRC1, active compounds read low",0.939
same,normalized growth,[3],0.978
same,normalized growth,[4],0.945
same,normalized growth,[5],0.985
same,normalized growth,[6],0.99
same,normalized growth,[7],0.956
same,normalized growth,[8],0.974
same,normalized growth,[9],0.962
same,normalized growth,[10],0.947
same,normalized growth,[11],1.01
same,normalized growth,[12],1
same,normalized growth,[13],1.02
same,normalized growth,[14],0.991
same,normalized growth,[15],1
same,normalized growth,[16],0.978
same,normalized growth,[17],0.999
same,normalized growth,[18],0.933
same,normalized growth,[19],0.965
same,normalized growth,[20],0.982
same,normalized growth,[21],0.951
same,normalized growth,[22],1.01
same,normalized growth,[23],1.01
same,normalized growth,[24],0.805
same,normalized growth,[25],0.888
same,normalized growth,[26],0.988
same,normalized growth,[27],0.972
CCOC(=O)c1ccc(N=Cc2cc(Cl)cc(Cl)c2O)cc1,normalized growth,"locus YAR019C, strain CDC15, active compounds read low",0.934
same,normalized growth,"locus YBL105C, strain PKC1, active compounds read low",0.949
same,normalized growth,"locus YBR135W, strain CKS1, active compounds read low",0.95
same,normalized growth,"locus YBR136W, strain MEC1, active compounds read low",0.954
same,normalized growth,"locus YBR160W, strain CDC28, active compounds read low",0.946
same,normalized growth,"locus YDL017W, strain CDC7, active compounds read low",0.94
same,normalized growth,"locus YDL028C, strain MPS1, active compounds read low",0.946
same,normalized growth,[3],0.946
same,normalized growth,"locus YDL108W, strain KIN28, active compounds read low",0.948
same,normalized growth,"locus YDL132W, strain cdc53, active compounds read low",0.975
same,normalized growth,"locus YDL214C, strain PRR2, active compounds read low",0.3 (active)
same,normalized growth,"locus YDR052C, strain DBF4, active compounds read low",0.95
same,normalized growth,"locus YDR226W, strain ADK1, active compounds read low",0.969
same,normalized growth,"locus YDR477W, strain SNF1, active compounds read low",0.289 (active)
same,normalized growth,"locus YER123W, strain YCK3, active compounds read low",0.157 (active)
same,normalized growth,"locus YER133W, strain GLC7, active compounds read low",0.344 (active)
same,normalized growth,"locus YFL009W, strain cdc4, active compounds read low",0.964
same,normalized growth,"locus YFL029C, strain CAK1, active compounds read low",0.923
same,normalized growth,"locus YFR003C, strain YPI1, active compounds read low",0.939
same,normalized growth,"locus YFR019W, strain FAB1, active compounds read low",0.153 (active)
same,normalized growth,"locus YFR028C, strain CDC14, active compounds read low",0.957
same,normalized growth,"locus YGR040W, strain KSS1, active compounds read low",0.349 (active)
same,normalized growth,"locus YGR052W, strain FMP48, active compounds read low",0.257 (active)
same,normalized growth,"locus YGR092W, strain DBF2, active compounds read low",0.135 (active)
same,normalized growth,[7],0.135 (active)
same,normalized growth,"locus YHR079C, strain IRE1, active compounds read low",0.131 (active)
same,normalized growth,"locus YHR082C, strain KSP1, active compounds read low",0.2 (active)
same,normalized growth,"locus YHR205W, strain SCH9, active compounds read low",0.221 (active)
same,normalized growth,"locus YIL147C, strain SLN1, active compounds read low",0.937
same,normalized growth,"locus YJL095W, strain BCK1, active compounds read low",0.136 (active)
same,normalized growth,"locus YJL128C, strain PBS2, active compounds read low",0.908
same,normalized growth,"locus YJL157C, strain FAR1, active compounds read low",0.181 (active)
same,normalized growth,"locus YJR016C, strain ILV3, active compounds read low",0.963
same,normalized growth,"locus YJR066W, strain TOR1 (second series), active compounds read low",0.289 (active)
same,normalized growth,"locus YJR066W, strain TOR1, active compounds read low",0.169 (active)
same,normalized growth,"locus YKL048C, strain ELM1, active compounds read low",0.405 (active)
same,normalized growth,"locus YKL067W, strain YNK1, active compounds read low",0.274 (active)
same,normalized growth,"locus YKL101W, strain HSL1, active compounds read low",0.323 (active)
same,normalized growth,"locus YKL193C, strain SDS22, active compounds read low",0.957
same,normalized growth,"locus YKL203C, strain TOR2, active compounds read low",0.296 (active)
same,normalized growth,"locus YLR113W, strain HOG1, active compounds read low",0.166 (active)
same,normalized growth,"locus YLR133W, strain CKI1, active compounds read low",0.208 (active)
same,normalized growth,"locus YLR403W, strain SFP1, active compounds read low",0.166 (active)
same,normalized growth,"locus YML070W, strain DAK1, active compounds read low",0.198 (active)
same,normalized growth,"locus YMR001C, strain CDC5, active compounds read low",0.943
same,normalized growth,"locus YMR205C, strain PFK2 (second series), active compounds read low",0.308 (active)
same,normalized growth,"locus YMR277W, strain FCP1, active compounds read low",0.96
same,normalized growth,"locus YNL006W, strain LST8, active compounds read low",0.952
same,normalized growth,"locus YNL020C, strain ARK1, active compounds read low",0.175 (active)
same,normalized growth,"locus YNL161W, strain CBK1, active compounds read low",0.965
same,normalized growth,"locus YNL183C, strain NPR1, active compounds read low",0.229 (active)
same,normalized growth,"locus YNL207W, strain RIO2, active compounds read low",0.951
same,normalized growth,"locus YNL222W, strain SSU72, active compounds read low",0.956
same,normalized growth,"locus YNL307C, strain MCK1 (second series), active compounds read low",0.175 (active)
same,normalized growth,"locus YOL078W, strain AVO1, active compounds read low",0.922
same,normalized growth,"locus YOL136C, strain PFK27, active compounds read low",0.153 (active)
same,normalized growth,"locus YOR061W, strain CKA2, active compounds read low",0.193 (active)
same,normalized growth,"locus YOR119C, strain RIO1, active compounds read low",0.368 (active)
same,normalized growth,"locus YOR231W, strain MKK1, active compounds read low",0.131 (active)
same,normalized growth,"locus YOR329C, strain SCD5, active compounds read low",0.942
same,normalized growth,"locus YPL031C, strain PHO85, active compounds read low",0.245 (active)
same,normalized growth,"locus YPL153C, strain RAD53, active compounds read low",0.213 (active)
same,normalized growth,"locus YPL204W, strain HRR25, active compounds read low",0.196 (active)
same,normalized growth,"locus YPL209C, strain IPL1, active compounds read low",0.952
same,normalized growth,"locus YPL256C, strain CLN2, active compounds read low",0.152 (active)
same,normalized growth,"locus YPR025C, strain CCL1, active compounds read low",0.948
same,normalized growth,"locus YPR106W, strain ISR1, active compounds read low",0.958
same,normalized growth,"locus YPR111W, strain DBF20, active compounds read low",0.955
same,normalized growth,"strain NNK1, active compounds read low",0.952
same,normalized growth,"strain TSCII, active compounds read low",0.913
Cc1cc(N=C(N)N=C(N)N)no1,normalized growth,[1],1.01
same,normalized growth,[2],1.01
same,normalized growth,[3],1.02
same,normalized growth,[4],0.902
same,normalized growth,[5],1
same,normalized growth,[6],1.01
same,normalized growth,"locus YGR229C, strain SMI1, active compounds read low",0.993
same,normalized growth,[7],1
same,normalized growth,[8],1.02
same,normalized growth,"locus YJL187C, strain SWE1, active compounds read low",1
same,normalized growth,[9],0.998
same,normalized growth,[10],1
same,normalized growth,[11],1
same,normalized growth,[12],1.01
same,normalized growth,[13],1.01
same,normalized growth,[14],0.988
same,normalized growth,[15],1.01
same,normalized growth,[16],1.03
same,normalized growth,[17],1
same,normalized growth,[18],1
same,normalized growth,[19],0.969
same,normalized growth,"locus YNL128W, strain TEP1, active compounds read low",1.02
same,normalized growth,[20],1
same,normalized growth,[21],1.02
same,normalized growth,[22],1
same,normalized growth,[23],1.01
same,normalized growth,[24],1.02
same,normalized growth,[25],0.964
same,normalized growth,[26],1.01
same,normalized growth,[27],1.07
